Test results: PubChem BioAssay AID652105 (National Center for Advancing Translational Sciences (NCATS), 2013)
The campaign covered roughly 330,000 compounds. About 4,100 (1.2%) were called active. Another 2% or so got no clear call; they are omitted. How the source made its calls: active means max response of -50% or lower; inconclusive means between -30% and -50%; inactive means -30% or higher. The sample as a whole holds a higher share of actives than the screen did.
Further: value at the top dose of about 77 µM.
On the % scale 0 is the no-effect control and ±100 the full control effect.

Each compound was assayed against Phosphatidylinositol 5-phosphate 4-kinase type-2 alpha (Homo sapiens) (UniProt P48426) (assay: qHTS for Inhibitors of phosphatidylinositol 5-phosphate 4-kinase (PI5P4K)). Conditions: PI5P4Kalpha enzyme, ADP-Glo luminescence, 60 min; stronger effect = lower value.
Phosphatidylinositol 5-phosphate 4-kinase type-2 alpha (Homo sapiens), sequence (P48426 whole entry, looked up): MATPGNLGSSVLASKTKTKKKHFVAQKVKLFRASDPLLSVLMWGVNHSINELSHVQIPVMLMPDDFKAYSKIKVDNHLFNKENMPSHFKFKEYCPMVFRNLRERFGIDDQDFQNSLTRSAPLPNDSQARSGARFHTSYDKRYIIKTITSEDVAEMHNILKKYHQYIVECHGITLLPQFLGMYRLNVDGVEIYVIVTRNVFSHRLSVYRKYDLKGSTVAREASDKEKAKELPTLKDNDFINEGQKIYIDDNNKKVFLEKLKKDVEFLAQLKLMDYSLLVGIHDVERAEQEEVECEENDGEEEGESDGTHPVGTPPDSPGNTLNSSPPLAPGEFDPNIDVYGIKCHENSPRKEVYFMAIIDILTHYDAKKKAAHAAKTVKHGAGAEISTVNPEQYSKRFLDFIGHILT
Outline: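 PI5P4Kalpha ADP-Glo assay; 5 microM ATP final; 60 min RT reaction; HEPES pH 7.4/EGTA/CHAPS, 5% DMSO; controls lacking substrate or enzyme; luminescent end-point.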
For `Cc1ccc(C(C[N+](=O)[O-])c2c(C)cc3ccccn23)cc1` (configuration not stated), the max response was 3.11% (inactive). For `O=C(Cc1cccs1)N(CC1CCCO1)C1(C(=O)NC2CCCCC2)CCCCC1` (configuration not stated), the max response was -55.8% (active). `COc1ccc(S(=O)(=O)c2c[nH]c(=S)[nH]c2=O)cc1Cl` was tested, and the max response was -71.5% (active). For `CN(C)C(=O)c1cccc(-c2cnc3c(NC=O)cc(-c4ccc(C(=O)N5CCOCC5)cc4)cn23)c1`, the max response was -13.4% (inactive). In the case of `COc1ccc(-c2cc(C(=O)N(C)Cc3ccccc3)c3ccccc3n2)cc1`, the max response is reported as 15.4% (inactive). For `Cc1cc(=O)n2[nH]c(-c3sccc3-n3c(C)ccc3C)cc2n1`, the max response was -57.4% (active). For `CC(C)C1Cc2[nH][nH]c(=O)c2C(c2ccc(Cl)cc2)O1` (configuration not stated), the max response was -8.68% (inactive). For `COc1cc(NC(=O)c2cc(-c3ccc(F)cc3OC(C)C)n[nH]2)cc(OC)c1OC`, the max response was -6.5% (inactive). `CCC(=O)NC(=Nc1nc2ccccc2s1)NC(=O)CC` was tested, and the max response was 10.4% (inactive). With `COc1ccc(-c2ccc(C(=O)NC(C)C)c3occc23)c(C)c1` the max response was 4% (inactive). `Cc1cccc(-c2cnc(C(O)c3cc(C)cc(C)c3)[nH]2)c1` (configuration not stated) was tested, and the max response was 0.164% (inactive). `CCOc1ccccc1Nc1ccc(C(=O)O)cc1[N+](=O)[O-]` was tested, and the max response was -1.68% (inactive). In the case of `CCNC(=O)C1(C)CCCN(Cc2noc(-c3ccccc3OC)n2)C1` (configuration not stated), the max response is reported as -0.357% (inactive). In the case of `CC(C)Cc1ccc(-c2cc3nc(NCc4cccc(Cl)c4)ccn3n2)cc1`, the max response is reported as 47.1% (inactive). `COC(=O)[C@]12CCCCC=C1N(Cc1ccco1)C(=O)[C@H](CC(=O)NCCCCc1ccccc1)C2` was tested, and the max response was 0.498% (inactive). For `CCOC(=O)/C=c1\s/c(=C\c2ccccc2OC)c(=O)n1CC(=O)N1CCOCC1`, the max response was -6.89% (inactive). `COc1ccc(-c2cc3c(c4c2ccn4C)C2CCC3C2)cn1` (configuration not stated) was tested, and the max response was 19.1% (inactive). `O=C(Cc1c(F)cccc1Cl)Nc1ccc(-n2cnnn2)cc1` was tested, and the max response was 4.15% (inactive). With `CSc1ccc(CN2CCC2(C)C(=O)NCc2ccccc2Br)cc1` (configuration not stated) the max response was 17.1% (inactive). For `COCCN1C=C2C(=O)C(C)(OC(=O)C3CCCC3)C(=O)C=C2C=C1c1ccsc1` (configuration not stated), the max response was -2.59% (inactive). `COc1ccc(Cc2nnc(NC(=O)Cc3cccs3)s2)cc1` was tested, and the max response was -87.6% (active). With `CCn1c(SC)nc(O)c(C(c2ccc(OC)c(O)c2)c2c(O)nc(SC)n(CC)c2=O)c1=O` the max response was -12.5% (inactive). For `CCCCNC(=O)CN1C(=O)NC(Cc2ccccc2)(Cc2ccccc2)C1=O`, the max response was 0.277% (inactive). In the case of `O=c1[nH]c2ccccc2s1`, the max response is reported as 5.23% (inactive). With `Cc1ccc(NS(=O)(=O)c2ccc(N/N=C/c3ccccc3OCC(=O)O)c([N+](=O)[O-])c2)c(C)c1` the max response was 0.282% (inactive). With `C[N+](C)(C)CCOP(=O)([O-])OC[C@H](O)CO` the max response was -87.3% (active). In the case of `CCCCCNC(=O)C1C(=O)Nc2ccccc2C(=O)N1C(C)(C)C` (configuration not stated), the max response is reported as -7.39% (inactive). For `COc1ccc([C@H]2CC(=O)C[C@@H](CCn3cc(CC4CCCC4)nn3)O2)cc1`, the max response was 9.59% (inactive). `COc1ccc(NC(=O)C(c2ccncc2)n2c(=O)c(-c3cc4ccccc4[nH]3)nc3ccccc32)cc1` (configuration not stated) was tested, and the max response was 0.0077% (inactive). For `O=C(O)c1ccc2c(=O)n3c(nc2c1)/C(=C/c1ccc(OC(F)F)cc1OC(F)F)CC3`, the max response was -50.1% (active). In the case of `CC1Cc2[nH][nH]c(=O)c2C(C2CCCC2)O1` (configuration not stated), the max response is reported as 0.644% (inactive). With `O=C(/C=C/[C@H]1O[C@@H](n2ccc(=O)[nH]c2=O)[C@H](O)[C@@H]1O)NCc1ccccn1` the max response was 2% (inactive).
